Test results taken from PubChem BioAssay AID1159580 (chemical genetic matrix, 2015).
Several values for one entry are separate records, joined by “and”; a condition that tells them apart may be missing. Identical values can stand only once. About 2,000 (36%) of roughly 5,500 compounds were called active. Not shown: some 18% with an inconclusive outcome. Cut-off read from the data, not from the text of the source: active = normalized growth mostly below about 0.91 (no sharp cut-off); inconclusive = no clear call, values can overlap the other calls; inactive = mostly above about 0.92. This is one part of the list.

Assay: chemical genetic growth profiling, strain panel (AID 1159580);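 note: tested at 20 µM; growth read once vehicle control cultures reached saturation at 30 °C; 1 = growth at the plate median or of vehicle wells; lower values mean less growth of the strain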
Settings: S. cerevisiae deletion strains, growth OD

Measured: normalized growth

OC[C@@H](O)[C@@H](O[C@@H]1O[C@H](CO)[C@@H](O)[C@H](O)[C@H]1O)[C@H](O)[C@@H](O)CO
inactive: locus YAL013W, strain DEP1, hits give low values 1.01 | locus YAL021C, strain ccr4, hits give low values 0.998 | locus YAL026C, strain drs2, hits give low values 0.982 | locus YAL030W, strain snc1, hits give low values 0.993 | locus YBL061C, strain skt5, hits give low values 1.01 | locus YBR009C, strain hhf1, hits give low values 1 | locus YBR021W, strain FUR4, hits give low values 1.03 | locus YBR023C, strain chs3, hits give low values 1 | locus YBR171W, strain sec66, hits give low values 0.989 | locus YBR229C, strain ROT2, hits give low values 1.01 | locus YBR231C, strain swc5, hits give low values 0.996 | locus YBR279W, strain paf1, hits give low values 0.979 | locus YCL011C, strain gbp2, hits give low values 0.989 | locus YCL016C, strain dcc1, hits give low values 1.01 | locus YCL029C, strain bik1, hits give low values 1.02 | locus YCL061C, strain MRC1, hits give low values 1 | locus YCL069W, strain vba3, hits give low values 0.972 | locus YCR088W, strain abp1, hits give low values 0.989 | locus YDL005C, strain med2, hits give low values 0.985 | locus YDL035C, strain GPR1, hits give low values 1.03 | locus YDL040C, strain nat1, hits give low values 0.989 | locus YDL074C, strain BRE1, hits give low values 1.01 | locus YDL101C, strain DUN1, hits give low values 1.01 | locus YDL134C, strain PPH21, hits give low values 1.01 | locus YDL185W, strain tfp1, hits give low values 1.01 | locus YDL192W, strain arf1, hits give low values 1.01 | locus YDR001C, strain nth1, hits give low values 0.996 | locus YDR069C, strain doa4, hits give low values 0.981 | locus YDR101C, strain arx1, hits give low values 1 | locus YDR137W, strain rgp1, hits give low values 1 | locus YDR150W, strain NUM1, hits give low values 0.998 | locus YDR159W, strain sac3, hits give low values 0.986 | locus YDR162C, strain NBP2, hits give low values 0.979 | locus YDR195W, strain ref2 0.958 | locus YDR297W, strain sur2, hits give low values 0.992 | locus YDR318W, strain mcm21, hits give low values 1.04 | locus YDR334W, strain swr1, hits give low values 0.984 | locus YDR335W, strain msn5, hits give low values 0.992 | locus YDR388W, hits give low values 1.01 | locus YDR392W, strain spt3, hits give low values 0.951 | locus YDR502C, strain sam2, hits give low values 0.994 | locus YEL003W, strain gim4, hits give low values 0.989 | locus YEL037C, strain rad23, hits give low values 0.966 | locus YEL061C, strain CIN8 (second series), hits give low values 0.977 | locus YEL061C, strain CIN8, hits give low values 1 | locus YER015W, strain faa2, hits give low values 1 | locus YER016W, strain bim1, hits give low values 0.996 | locus YER110C, hits give low values 1.02 | locus YER111C, strain swi4, hits give low values 0.972 | locus YER155C, strain BEM2 (second series), hits give low values 1.02 | locus YER155C, strain BEM2, hits give low values 0.987 | locus YER167W, strain BCK2, hits give low values 1.06 | locus YFR010W, strain ubp6, hits give low values 0.969 | locus YGL078C, strain dbp3, hits give low values 0.987 | locus YGL086W, strain mad1, hits give low values 1.03 | locus YGL167C, strain pmr1, hits give low values 1.01 | locus YGL173C, strain kem1, hits give low values 1 | locus YGL227W, strain vid30, hits give low values 0.99 | locus YGL240W, strain doc1, hits give low values 0.99 | locus YGL248W, strain PDE1, hits give low values 1.01 | locus YGL253W, strain hxk2, hits give low values 0.999 | locus YGR078C, strain PAC10, hits give low values 1.02 | locus YGR135W, strain pre9, hits give low values 1.03 | locus YGR229C, strain SMI1, hits give low values 1.02 | locus YGR252W, strain gcn5, hits give low values 1.07 | locus YHR013C, strain ard1, hits give low values 0.989 | locus YHR027C, strain rpn1, hits give low values 1 | locus YHR030C, strain SLT2, hits give low values 1 and 0.993 | locus YHR079C, strain IRE1 (second series), hits give low values 1.01 | locus YHR079C, strain IRE1, hits give low values 1.02 | locus YHR094C, strain hxt1, hits give low values 1.01 | locus YHR129C, strain ARP1, hits give low values 1.01 | locus YHR142W, strain chs7, hits give low values 0.998 | locus YHR200W, strain rpn10, hits give low values 1.02 | locus YIL066C, strain RNR3, hits give low values 1.01 | locus YIL073C, strain SPO22, hits give low values 1.1 | locus YIL125W, strain kgd1, hits give low values 1.01 | locus YIR030C, strain dcg1, hits give low values 1.01 | locus YJL092W, strain hpr5, hits give low values 0.991 | locus YJL095W, strain BCK1 (second series), hits give low values 1 | locus YJL095W, strain BCK1, hits give low values 1.02 and 0.987 | locus YJL115W, strain asf1, hits give low values 0.98 | locus YJL129C, strain trk1, hits give low values 1.01 | locus YJL134W, strain LCB3, hits give low values 1.01 | locus YJL154C, strain vps35, hits give low values 0.984 | locus YJL164C, strain tpk1, hits give low values 1 | locus YJL166W, strain qcr8, hits give low values 0.998 | locus YJL168C, strain set2, hits give low values 1.01 | locus YJL187C, strain SWE1 (second series), hits give low values 1.01 | locus YJL187C, strain SWE1, hits give low values 0.992 | locus YJR043C, strain POL32, hits give low values 1.07 | locus YJR066W, strain TOR1, hits give low values 0.95
